# Activity calls are given as the source filed them.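 How the source made its calls, unless noted: active means visually confirmed hit in the image check and inhibition above 20%; inconclusive means visually confirmed hit but inhibition not above 20%; inactive means no visual hit in the image check.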
# How the values were obtained:
# [1] = inhibitors of TNFa-induced NFkB p65 translocation, primary screen, imaging, HUVEC, MLSMR starter and 10KST1 sets (AID 438;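 active means inhibition above 20% together with a positive visual image hit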;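 further: compound added about 3h40 before a 20 min TNFalpha stimulation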;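 on inhibition: signal is the nuclear over cytoplasmic p65 intensity ratio per well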); settings: HUVEC TNFa-induced p65 nuclear translocation; cell count: measured here: nuclei count (cytotoxicity indicator), at 2.08 µM; inhibition: at 2 µM, stronger effect = higher value, 0% TNFa-plus-vehicle, 100% no-TNFa wells
# [2] = reduction of polyQ htt aggregates in cells – imaging, exon1htt(103Q)mCFP cells, high-content imaging, primary screen (AID 483;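 active means visual image review flags a hit and inhibition of aggregation exceeds 20%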;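 further: compound exposure lasted 3 days before fixation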;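 on nuclei count: percent of the per-plate median nuclei count of sample wells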); settings: exon1htt(103Q)mCFP cell line, aggregate imaging, at 2 µM; inhibition of aggregation: stronger effect = higher value; nuclei count: measured here: cell count, toxicity
# [3] = endothelial E-selectin expression blockers – imaging, HUVEC, immunofluorescence, MLSMR starter and 10KST1 sets, primary screen (AID 487); settings: HUVEC TNFalpha-induced E-selectin immunofluorescence imaging, at 2 µM; inhibition: stronger effect = higher value; nuclei count: measured here: cell number, toxicity;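 on inhibition: signal is fraction of cell area covered by stained E-selectin grains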;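 on nuclei count: 100% = median nuclei count of all wells on the same plate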
# [4] = biological target: Voltage-gated potassium channel subunit beta-2 (Rattus norvegicus) (UniProt P62483); assay: inhibitors of rat Kvbeta2 reductase activity – biochemical, NADPH fluorescence, primary screen (AID 622;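 active means fluorescence slope higher than the sample average by over 3 SD, cut at about -0.22 in these data, passing the limit was not always enough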;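 further: slope of raw intensity against log time taken from 70 to 1610 s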); settings: recombinant KvBeta, 4-cyanobenzaldehyde reduction, at 10 µM, stronger effect = higher value
# [5] = biological target: Voltage-gated potassium channel subunit beta-2 (Rattus norvegicus) (UniProt P62483); assay: enhancers of rat Kvbeta2 NADPH turnover – biochemical, NADPH fluorescence, primary screen (AID 623;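 active means NADPH fluorescence slope more negative than the mean of all samples by about 3 SD, 99.7% confidence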;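 further: fluorescence intensity change per second fitted from 20 to 320 s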); settings: Recombinant KvBeta, NADPH fluorescence decrease slope, 10 min; at 10 µM; stronger effect = lower value
# [6] = biological target: Alpha-2C adrenergic receptor (Homo sapiens) (UniProt P18825); assay: compounds altering alpha2C-coupled GIRK flux – cell-based, HEK293 alpha2C/GIRK1/2, thallium flux, primary screen (AID 624;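 active means fluorescence slope after compound addition differing from the mean of all screened samples at 99.7% confidence, in either direction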;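 further: slope of fluorescence ratio to pre-addition baseline per second over 15 to 24 s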); settings: thallium flux BTC fluorescence, at 10 µM, actives lie on both sides
# [7] = blockers of RIG-like receptor reporter activation – cell-based, Sendai virus stimulus, luciferase, 10K MLSCN set, TLR/RLR signaling modifier project, primary screen (AID 602276;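 active means inhibition at or above 50% at 10 µM; inactive means inhibition below 50%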;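 further: firefly luciferase from ISG56 promoter only with Renilla not read in this screen; 0% = Sendai virus plus DMSO and 100% = medium plus DMSO without virus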); settings: HEK293 RL24 IRF3 luciferase reporter, at 10 µM, stronger effect = higher value
# [8] = TLR3 IRF3 reporter activation blockers – cell-based, poly I:C stimulus, luciferase, 10K MLSCN set, primary screen (AID 602277;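 active means inhibition of the reporter signal at or above 50%; inactive means inhibition below 50%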); settings: HEK293-TLR3 RL24 IRF3 luciferase reporter, at 10 µM, stronger effect = higher value
# Chain of Alpha-2C adrenergic receptor (Homo sapiens) (P18825 whole entry, looked up): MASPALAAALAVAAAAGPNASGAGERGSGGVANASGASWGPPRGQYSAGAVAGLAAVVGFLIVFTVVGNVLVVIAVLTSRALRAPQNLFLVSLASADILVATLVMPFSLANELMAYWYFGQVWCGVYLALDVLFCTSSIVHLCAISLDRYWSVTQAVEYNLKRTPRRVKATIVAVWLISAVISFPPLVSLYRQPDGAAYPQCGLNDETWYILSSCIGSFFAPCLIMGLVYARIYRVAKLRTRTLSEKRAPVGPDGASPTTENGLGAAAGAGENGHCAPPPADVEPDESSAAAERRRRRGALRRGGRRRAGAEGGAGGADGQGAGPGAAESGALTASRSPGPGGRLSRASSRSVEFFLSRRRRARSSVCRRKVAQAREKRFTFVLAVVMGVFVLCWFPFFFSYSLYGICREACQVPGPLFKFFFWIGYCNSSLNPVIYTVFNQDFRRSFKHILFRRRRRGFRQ
# Chain of Voltage-gated potassium channel subunit beta-2 (Rattus norvegicus) (P62483 whole entry, looked up): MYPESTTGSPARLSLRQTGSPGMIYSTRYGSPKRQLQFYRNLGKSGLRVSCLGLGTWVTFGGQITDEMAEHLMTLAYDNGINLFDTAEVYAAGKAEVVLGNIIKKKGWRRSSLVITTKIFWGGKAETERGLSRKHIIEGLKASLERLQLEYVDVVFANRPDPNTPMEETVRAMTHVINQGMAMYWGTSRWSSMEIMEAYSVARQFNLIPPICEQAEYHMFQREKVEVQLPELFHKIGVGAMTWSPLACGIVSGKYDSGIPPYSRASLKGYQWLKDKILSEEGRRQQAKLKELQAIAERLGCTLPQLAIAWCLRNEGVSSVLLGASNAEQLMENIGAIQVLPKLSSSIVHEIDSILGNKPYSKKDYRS
SMILES,cell count [1],inhibition [1],inhibition of aggregation [2],nuclei count [2] [%],inhibition [3],nuclei count [3] [%],fluorescence slope [4],NADPH fluorescence slope [5],slope [6],inhibition [7],inhibition [8]
N#CCCN1CCN(S(=O)(=O)c2ccc(S(=O)(=O)NC3CCCCC3)cc2)CC1,645,-2.4% (inactive),-20.2% (inactive),124,-47.2% (inactive),115,-0.584 (inactive),-4.3e-06 (inactive),0.00631 (inactive),14.1% (inactive),32.4% (inactive)
O=S(=O)(NC1CCCC1)c1ccc(S(=O)(=O)N2CCc3ccccc32)cc1,395,0% (inactive),8.6% (inactive),102,-13.9% (inactive),97.5,-0.589 (inactive),-1.9e-05 (inactive),0.00513 (inactive),5.42% (inactive),-11.7% (inactive)
Cc1ccc(C(C(=O)NC2CCCCC2)N(C(=O)c2csnn2)C2CCCC2)o1 (stereo not drawn),514,-8.3% (inactive),-9.5% (inactive),103,-68.9% (inactive),112,-0.547 (inactive),1.5e-05 (inactive),0.00533 (inactive),14.4% (inactive),47.6% (inactive)
O=C(Nc1cccnc1)c1ccc2c(c1)C(=O)N(Cc1cccnc1)C2=O,386,1.4% (inactive),9% (inactive),105,-26.9% (inactive),99.7,-0.615 (inactive),-1.2e-05 (inactive),0.00348 (inactive),5.57% (inactive),11.9% (inactive)
O=C(CCC(=O)N1CCc2ccccc2C1)N1CCN(S(=O)(=O)c2ccccc2)CC1,361,-2.5% (inactive),-6.9% (inactive),131,-14.3% (inactive),102,-0.45 (inactive),-1.8e-05 (inactive),0.00506 (inactive),-9.4% (inactive),5.93% (inactive)
COc1ccc(C(N)=O)cc1N,413,2.5% (inactive),-8.6% (inactive),98.3,-40.2% (inactive),118,-0.45 (inactive),2.7e-05 (inactive),0.00578 (inactive),-5.97% (inactive),8.78% (inactive)
COc1cccc(-n2ccnc2SCC(=O)N2CCc3ccccc32)c1,565,-7.6% (inactive),3% (inactive),108,1.1% (inactive),89.7,-0.536 (inactive),-1e-05 (inactive),0.00609 (inactive),-3.01% (inactive),-5.47% (inactive)
C(=C\c1ccccc1)/CSc1nnc(-c2ccccn2)n1Cc1ccco1,574,1.1% (inactive),-38.4% (inactive),24,-95.8% (inactive),109,-0.5 (inactive),-5.3e-05 (inactive),0.00478 (inactive),68.5% (active),58.9% (active)

# From PubChem BioAssay
